The supplement of paper PMC10849652
About 8,800 targets were measured; listed, in parts, are those with a hit and a random draw of the rest. About 0.5% of all pairs of compound and target were hits. Unmarked numbers belong to inactive results.

compound: CC1=C(C=C(C=C1)NC(=O)C2=CC(=CC=C2)C(C)(C)C#N)NC3=CC4=C(C=C3)N=CN(C4=O)C; test: log2 fold change, soluble protein after heating vs DMSO (PISA); higher = thermal stabilisation; K562 lysate, 10 uM; active = over 0.2 and 3.5 SD of the protein, either way, in both replicates (recomputed)
Summary of the method: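 A 30 min treatment with 10 μM compound was applied to crude K562 extract at 1 mg/mL protein in PBS pH 7.4 with 1 mM MgCl2. Heating for 3 min spanned 48°C-58°C, after which aliquots were pooled, adjusted to 0.5% NP-40 at 4°C and spun at 21,000xg for 90 min. TMTpro 16plex LC-MS/MS of the supernatant, with channel sums equalised, gave values recorded as log-two fold change in thermal stability against solvent controls, from duplicates.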

Chain of UniProt Q14746 (Q14746 whole entry, looked up): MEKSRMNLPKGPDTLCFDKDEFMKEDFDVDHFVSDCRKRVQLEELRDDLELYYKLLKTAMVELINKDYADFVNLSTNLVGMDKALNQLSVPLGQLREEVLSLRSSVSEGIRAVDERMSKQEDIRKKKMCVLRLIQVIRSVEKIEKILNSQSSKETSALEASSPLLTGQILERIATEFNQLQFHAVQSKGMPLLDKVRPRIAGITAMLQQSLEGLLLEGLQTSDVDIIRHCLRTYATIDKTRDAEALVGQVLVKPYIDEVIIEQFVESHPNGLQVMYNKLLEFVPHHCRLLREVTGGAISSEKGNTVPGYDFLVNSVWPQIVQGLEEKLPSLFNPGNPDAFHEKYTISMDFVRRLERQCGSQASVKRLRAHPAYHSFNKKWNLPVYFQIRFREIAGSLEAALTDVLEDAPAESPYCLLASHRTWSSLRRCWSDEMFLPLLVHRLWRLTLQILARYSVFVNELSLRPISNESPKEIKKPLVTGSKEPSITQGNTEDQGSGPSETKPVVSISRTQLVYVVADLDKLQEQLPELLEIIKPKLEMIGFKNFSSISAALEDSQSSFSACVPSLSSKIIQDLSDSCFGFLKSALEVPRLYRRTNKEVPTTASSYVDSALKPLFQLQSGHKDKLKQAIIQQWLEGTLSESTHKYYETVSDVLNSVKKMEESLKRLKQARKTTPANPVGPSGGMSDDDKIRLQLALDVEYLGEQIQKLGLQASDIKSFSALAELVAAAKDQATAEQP
Chain of UniProt Q8IY22 (Q8IY22 whole entry, looked up): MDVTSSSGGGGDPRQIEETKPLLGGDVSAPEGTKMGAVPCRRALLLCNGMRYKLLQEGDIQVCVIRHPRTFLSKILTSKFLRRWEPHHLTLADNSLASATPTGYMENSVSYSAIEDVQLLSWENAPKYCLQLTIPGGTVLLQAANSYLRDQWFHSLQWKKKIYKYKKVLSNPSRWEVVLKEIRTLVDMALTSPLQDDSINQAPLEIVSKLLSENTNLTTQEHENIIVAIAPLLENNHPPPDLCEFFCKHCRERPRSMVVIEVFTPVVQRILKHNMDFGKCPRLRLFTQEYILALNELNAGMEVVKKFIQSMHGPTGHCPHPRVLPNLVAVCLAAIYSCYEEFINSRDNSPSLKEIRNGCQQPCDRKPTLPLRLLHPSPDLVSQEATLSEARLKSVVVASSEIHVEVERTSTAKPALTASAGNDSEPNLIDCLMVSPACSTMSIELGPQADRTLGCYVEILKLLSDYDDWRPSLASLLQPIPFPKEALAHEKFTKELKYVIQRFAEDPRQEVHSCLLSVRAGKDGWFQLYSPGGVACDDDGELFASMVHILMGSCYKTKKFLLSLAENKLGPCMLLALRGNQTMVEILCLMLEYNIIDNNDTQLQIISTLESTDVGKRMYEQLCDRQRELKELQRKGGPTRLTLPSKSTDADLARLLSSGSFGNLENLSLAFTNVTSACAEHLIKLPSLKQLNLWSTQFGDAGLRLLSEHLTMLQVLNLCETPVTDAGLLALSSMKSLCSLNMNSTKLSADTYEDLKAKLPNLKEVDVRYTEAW
Chain of UniProt Q8WYQ5 (Q8WYQ5 whole entry, looked up): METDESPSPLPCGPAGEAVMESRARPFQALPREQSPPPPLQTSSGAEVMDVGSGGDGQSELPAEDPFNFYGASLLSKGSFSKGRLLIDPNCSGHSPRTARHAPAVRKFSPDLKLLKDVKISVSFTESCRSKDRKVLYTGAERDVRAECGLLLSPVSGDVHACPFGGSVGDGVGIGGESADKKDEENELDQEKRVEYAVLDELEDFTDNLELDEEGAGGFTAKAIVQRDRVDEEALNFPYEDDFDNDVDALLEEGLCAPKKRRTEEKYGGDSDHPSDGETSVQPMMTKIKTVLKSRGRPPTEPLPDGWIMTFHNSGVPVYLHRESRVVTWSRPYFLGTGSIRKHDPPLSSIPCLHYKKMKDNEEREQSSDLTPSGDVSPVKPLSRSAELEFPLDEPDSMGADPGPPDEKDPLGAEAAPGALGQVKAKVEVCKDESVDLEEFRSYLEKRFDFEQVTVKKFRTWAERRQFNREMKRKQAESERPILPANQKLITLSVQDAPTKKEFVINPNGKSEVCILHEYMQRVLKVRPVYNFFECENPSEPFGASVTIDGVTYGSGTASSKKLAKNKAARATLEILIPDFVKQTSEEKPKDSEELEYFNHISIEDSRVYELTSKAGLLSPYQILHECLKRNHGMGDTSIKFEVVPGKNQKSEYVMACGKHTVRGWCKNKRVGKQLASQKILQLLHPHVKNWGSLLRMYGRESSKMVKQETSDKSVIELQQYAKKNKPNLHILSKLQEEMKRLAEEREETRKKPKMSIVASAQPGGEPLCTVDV
Chain of UniProt Q9H4E7 (Q9H4E7 whole entry, looked up): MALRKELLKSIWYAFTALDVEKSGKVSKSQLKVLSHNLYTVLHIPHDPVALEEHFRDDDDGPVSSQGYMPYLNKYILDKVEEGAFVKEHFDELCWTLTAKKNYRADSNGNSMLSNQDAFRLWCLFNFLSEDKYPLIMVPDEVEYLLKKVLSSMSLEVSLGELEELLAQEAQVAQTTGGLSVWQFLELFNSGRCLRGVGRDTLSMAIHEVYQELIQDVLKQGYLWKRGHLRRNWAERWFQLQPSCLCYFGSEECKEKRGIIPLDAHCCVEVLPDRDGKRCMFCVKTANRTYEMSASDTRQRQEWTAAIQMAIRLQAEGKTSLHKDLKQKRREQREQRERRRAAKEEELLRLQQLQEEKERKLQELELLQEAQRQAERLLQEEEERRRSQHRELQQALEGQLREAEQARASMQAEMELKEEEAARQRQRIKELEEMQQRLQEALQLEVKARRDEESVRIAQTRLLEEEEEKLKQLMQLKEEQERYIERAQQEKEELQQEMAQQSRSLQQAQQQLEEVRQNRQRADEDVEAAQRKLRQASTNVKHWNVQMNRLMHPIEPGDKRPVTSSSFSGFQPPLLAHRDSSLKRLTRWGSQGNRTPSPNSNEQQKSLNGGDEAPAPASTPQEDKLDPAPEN
Chain of UniProt Q9UHD1 (Q9UHD1 whole entry, looked up): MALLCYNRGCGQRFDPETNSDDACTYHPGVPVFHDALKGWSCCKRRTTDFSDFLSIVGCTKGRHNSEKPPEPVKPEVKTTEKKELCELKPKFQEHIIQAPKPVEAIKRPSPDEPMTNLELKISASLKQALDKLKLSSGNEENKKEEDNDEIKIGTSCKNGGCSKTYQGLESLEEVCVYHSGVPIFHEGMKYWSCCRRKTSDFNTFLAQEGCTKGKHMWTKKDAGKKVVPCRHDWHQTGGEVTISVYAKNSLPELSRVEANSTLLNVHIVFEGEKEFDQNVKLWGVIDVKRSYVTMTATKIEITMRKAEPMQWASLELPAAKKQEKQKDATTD
Chain of UniProt O15111 (O15111 whole entry, looked up): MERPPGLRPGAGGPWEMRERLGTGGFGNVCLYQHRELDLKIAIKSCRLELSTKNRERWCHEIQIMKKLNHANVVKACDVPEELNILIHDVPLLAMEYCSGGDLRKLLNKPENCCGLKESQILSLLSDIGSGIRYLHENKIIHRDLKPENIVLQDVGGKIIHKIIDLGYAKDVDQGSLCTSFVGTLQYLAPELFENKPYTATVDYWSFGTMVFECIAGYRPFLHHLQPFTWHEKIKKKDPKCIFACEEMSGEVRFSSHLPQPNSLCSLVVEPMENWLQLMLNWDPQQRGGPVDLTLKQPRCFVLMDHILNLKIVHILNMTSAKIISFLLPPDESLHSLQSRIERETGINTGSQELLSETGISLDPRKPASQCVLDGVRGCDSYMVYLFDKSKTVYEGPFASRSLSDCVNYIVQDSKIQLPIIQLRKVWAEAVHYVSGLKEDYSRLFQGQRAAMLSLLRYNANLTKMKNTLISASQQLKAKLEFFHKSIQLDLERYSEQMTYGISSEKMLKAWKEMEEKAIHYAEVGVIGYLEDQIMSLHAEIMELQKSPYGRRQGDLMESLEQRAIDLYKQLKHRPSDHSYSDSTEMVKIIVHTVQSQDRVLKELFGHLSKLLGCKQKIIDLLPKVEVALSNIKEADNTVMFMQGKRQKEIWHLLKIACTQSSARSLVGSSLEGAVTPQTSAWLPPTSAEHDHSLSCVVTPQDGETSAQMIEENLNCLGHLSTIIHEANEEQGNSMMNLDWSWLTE
Chain of UniProt P33240 (P33240 whole entry, looked up): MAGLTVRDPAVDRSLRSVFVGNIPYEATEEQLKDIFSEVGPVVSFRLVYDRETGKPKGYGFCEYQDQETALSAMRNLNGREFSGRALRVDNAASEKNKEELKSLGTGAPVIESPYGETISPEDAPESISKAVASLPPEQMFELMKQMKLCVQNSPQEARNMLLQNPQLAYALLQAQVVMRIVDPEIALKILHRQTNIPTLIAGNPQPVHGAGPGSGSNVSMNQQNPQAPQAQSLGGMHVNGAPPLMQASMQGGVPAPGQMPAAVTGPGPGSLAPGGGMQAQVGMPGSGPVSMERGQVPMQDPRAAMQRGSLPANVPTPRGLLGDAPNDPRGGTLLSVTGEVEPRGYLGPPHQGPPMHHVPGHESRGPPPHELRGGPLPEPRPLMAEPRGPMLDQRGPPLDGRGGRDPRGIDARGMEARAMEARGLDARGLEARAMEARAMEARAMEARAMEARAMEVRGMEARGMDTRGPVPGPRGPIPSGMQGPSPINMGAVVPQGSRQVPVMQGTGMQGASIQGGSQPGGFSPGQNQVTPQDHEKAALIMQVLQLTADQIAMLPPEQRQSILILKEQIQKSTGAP
Chain of UniProt P06732 (P06732 whole entry, looked up): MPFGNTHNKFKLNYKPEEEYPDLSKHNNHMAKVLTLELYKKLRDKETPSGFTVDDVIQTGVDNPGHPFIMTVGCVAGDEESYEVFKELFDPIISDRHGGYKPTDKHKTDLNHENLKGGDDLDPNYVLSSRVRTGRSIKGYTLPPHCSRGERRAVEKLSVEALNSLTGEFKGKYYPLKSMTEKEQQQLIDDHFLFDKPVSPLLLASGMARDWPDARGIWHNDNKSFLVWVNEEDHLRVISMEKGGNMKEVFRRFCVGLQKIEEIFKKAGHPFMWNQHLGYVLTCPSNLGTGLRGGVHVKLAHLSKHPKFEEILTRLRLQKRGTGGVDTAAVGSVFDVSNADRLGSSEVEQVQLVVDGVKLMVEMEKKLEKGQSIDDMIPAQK

Row | Target | log2 fold change
1 | CKM (UniProt P06732) | 0.044
2 | CMIP (UniProt Q8IY22) | 0
3 | COG6 (UniProt Q9Y2V7) | 0.004
4 | DGCR8 (UniProt Q8WYQ5) | -0.219
5 | COPZ1 isoform 4 (UniProt P61923) | 0.03
6 | DENND6A (UniProt Q8IWF6) | 0.001
7 | CKAP5 (UniProt Q14008) | -0.013
8 | CNOT2 (UniProt Q9NZN8) | 0.006
9 | COL6A5 (UniProt A8TX70) | 0.108
10 | DCP1A (UniProt Q9NPI6) | 0.046
11 | COG2 (UniProt Q14746) | -0.019
12 | DEF6 (UniProt Q9H4E7) | -0.026
13 | CSDE1 isoform 4 (UniProt O75534) | -0.022
14 | CNOT6L (UniProt Q96LI5) | 0.008
15 | DHRS11 (UniProt Q6UWP2) | 0.007
16 | DNAJC1 (UniProt Q96KC8) | -0.009
17 | DOCK7 (UniProt Q96N67) | 0.009
18 | CTNND1 isoform 3 (UniProt O60716) | -0.016
19 | CHUK (UniProt O15111) | -0.013
20 | COG5 isoform 2 (UniProt Q9UP83) | -0.016
21 | CSTB (UniProt P04080) | 0.121
22 | CHORDC1 (UniProt Q9UHD1) | 0.023
23 | CSTF2 (UniProt P33240) | -0.011
